Measured values reported in PubChem BioAssay AID686949 (The Scripps Research Institute Molecular Screening Center, 2013).
In all, about 3,200 compounds went through this assay and about 2,200 (69%) were called active.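 Rule for the calls: active = activation, as change over the incubation, above the mean of all tested compounds plus 3 SD (cut at about 13% in these data); inactive = the rest.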 The set was probably picked from earlier hits. A selection follows.

molecular target: Kallikrein-7 (Homo sapiens) (UniProt P49862); assay: activation of human kallikrein-7 proenzyme – biochemical, fluorescence intensity, triplicate, confirmation (AID 686949); settings: purified proKLK7, EDANS-DABCYL substrate fluorescence; at 7 µM; stronger effect = higher value; scaled: vehicle 0, mature enzyme 100
Sequence (P49862 whole entry, looked up): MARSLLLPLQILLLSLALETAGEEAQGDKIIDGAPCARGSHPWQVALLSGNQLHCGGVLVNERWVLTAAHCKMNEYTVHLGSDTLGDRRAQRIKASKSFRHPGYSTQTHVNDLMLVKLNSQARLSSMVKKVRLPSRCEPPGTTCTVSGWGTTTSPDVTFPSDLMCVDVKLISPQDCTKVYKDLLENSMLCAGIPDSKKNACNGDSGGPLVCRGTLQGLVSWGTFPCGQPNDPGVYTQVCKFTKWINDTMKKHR

activation, active:
CN(C(=O)COc1ccccc1)c1nnc(-c2ccncc2)s1 111%
CC(=O)Nc1nc2ncccn2c1-c1ccc(C(F)(F)F)cc1 30.9%
CC(=O)N1CCN(C(=O)c2cc(-c3ccc(C)o3)nc3ccccc23)CC1 62.7%
Cc1nn(-c2ccccc2)c(C)c1NC(=O)COC(=O)c1cc(Cl)ccc1O 24.2%
CC(=O)Nc1nc(C)c(-c2csc(Nc3ccc(S(N)(=O)=O)cc3)n2)s1 17.4%
N#Cc1nc(-c2cccc3ccccc23)oc1N 70.2%
CCCCN(CCCC)CC(O)Cn1c2ccccc2c(=O)c2ccccc21 (stereo not drawn) 13.8%
CNC(=O)COC(=O)c1cc(-c2ccc(OC)cc2)nc2ccccc12 88.7%
CN(CCc1ccccn1)S(=O)(=O)c1ccc2c3c(cccc13)C(=O)N2 68.2%
O=C(OC1CCOC1=O)c1ccc(-c2nc3ccccc3s2)s1 (stereo not drawn) 17.6%
FC(F)(F)Oc1ccc(-c2cn3cccnc3n2)cc1 36.4%
CC(=O)Nc1cc2ccc(OC(C)=O)cc2oc1=O 125%
Cc1cccc(C)c1NC(=O)C(c1ccccc1)N1CC(=O)Nc2ccccc21 (stereo not drawn) 40.3%
CN(C)CCCn1c(N)c(C#N)c2nc(C#N)c(C#N)nc21 38%
Cc1coc2c1c(C)cc1oc(=O)c(CC(=O)NCC(=O)N[C@H](C(=O)O)C(C)C)c(C)c12 38.2%
COc1ccc(-c2cc(C(=O)n3cnc4ccccc43)c3ccccc3n2)cc1 56.7%
C[C@@H]1C(c2ccc(F)cc2)=NN(c2ccc(Br)cc2)[C@H]1C(=O)N1CCOC1=O 27.9%
CC1CC(C)CN(S(=O)(=O)c2cccc(C(=O)N3C(=O)c4cccc(N)c4C3=O)c2)C1 (stereo not drawn) 240%
O=C(O)c1cccnc1Sc1ncnc2sc3c(c12)CCC3 17.9%
CC(OC(=O)c1ccccc1NCCO)C(=O)Nc1ccnn1C(C)C (stereo not drawn) 26.1%
CC1CCCN(C(=O)c2cc(-c3ccco3)nc3ccccc23)C1 (stereo not drawn) 36.6%
O=C(NCCN1CCOCC1)c1cc(-c2cccs2)nc2ccccc12 24.8%
CCN1CCN(C(=O)Cn2nc(C)n3c(cc4c(OC)cccc43)c2=O)CC1 21%
Cc1cccn2c(=O)c3cc(C(=O)NCCN4CCOCC4)c(=N)n(Cc4cccnc4)c3nc12 17.1%
COc1cc2c(cc1OC)C(C(C)C)=NC(C)(C)C2 63.8%
CCc1nc(Nc2ccc(NC(C)=O)cc2)c2oc3ccccc3c2n1 69.9%
COC(=O)c1cnn2c(C(F)(F)F)cc(-c3ccco3)nc12 38.9%
Cc1cc(=O)oc2c3c(cc(OCC(=O)N[C@H](C(=O)O)c4ccccc4)c12)OC(C)(C)CC3 34%
Cc1c(C)c2c(OCC(=O)N[C@@H](C(=O)O)c3ccccc3)cc3c(c2oc1=O)CCC(C)(C)O3 36.6%
Cc1cc(C)c2nc3nc(C)cc(C)c3c(N)c2c1 69%
CCCCCC(=O)Nc1ccc(-c2cn3cccnc3n2)cc1 24.5%
c1ccc(-c2cn3cccnc3n2)cc1 68.7%
CCN(CC)CCCC(C)n1c2nc(=O)[nH]c(=O)c-2nc2cc(Cl)ccc21 (stereo not drawn) 75.6%
COc1cc(C(=O)N2C(=O)c3cccc(N)c3C2=O)cc(OC)c1OC 127%
CN(C)Cc1c(O)ccc2c(=O)c(-c3ccccc3Cl)coc12 70.2%
CC1(C)Oc2ccc3ccc(=O)oc3c2/C(=N/O)C1=O 89.9%
CCOCCCNC(=O)c1cc2c(=O)n3ccccc3nc2s1 74.1%
C/C(=C\c1ccccc1)C1NC(=O)c2c(sc3c2CCCC3)N1 (stereo not drawn) 22.4%
COC(=O)Cc1nc2c(N)nc(N)nc2[nH]c1=O 18.7%
Cc1cc(C)c(C#N)c(SCC(=O)NN2CC(=O)N(c3ccccc3F)CC2=O)n1 52.8%
COc1c(N2CCN(C(=S)Nc3ccccc3F)C(C)C2)c(F)cc2c(=O)c(C(=O)O)cn(C3CC3)c12 (stereo not drawn) 18.5%
COC(=O)Cc1cc(=O)oc2c(C)c(O)ccc12 68%
Nc1ccc2nn(-c3ccc(Cl)cc3)nc2c1 65.8%
CC1(C)CN(c2ccc(-c3ccnc4ncnn34)cc2)C1=O 68.6%
CCN1CCc2c(C#N)c(NCc3ccccc3)nc(NCCO)c2C1 31.4%
COC(=O)c1cc(N2CCNCC2)nc2ccccc12 17.1%
CCCc1cc(=O)oc2c(C)c(O)c(CN3CCCCC3)cc12 62.8%
CNc1cncc(-c2cccc(C(=O)N3CCOCC3)c2)n1 38.8%
O=c1oc2c(CN3CCCCC3)c(O)ccc2c2c1CCCCC2 74.6%
COc1cc(/C=C/C(=O)Nc2ccc(OC)c(S(=O)(=O)N3CCOCC3)c2)ccc1OCC#N 96.2%
COCC(C)OC(=O)c1c(N)n(CCCN2CCOCC2)c2nc3ccccc3nc12 (stereo not drawn) 20%
O=c1c(-c2ccccc2)coc2c(CN3CCOCC3)c(O)ccc12 18.1%
CC(=O)Nc1ccc(-c2cn3cccnc3n2)cc1 74%
O=c1oc2cc(O)ccc2cc1-c1ccc(F)cc1 76%
COc1ccc(CCNC(=O)Nc2ccc3c(c2)c(=O)n(C)n3C)cc1OC 24.5%
COc1ccc2oc(=O)c(C(=O)N3CCCC3)cc2c1 23.8%
CCCn1c(=NC(C)=O)c(C(=O)OCC)cc2c(=O)n3ccccc3nc21 33.5%
COCc1cc(=O)[nH]c2cc(NC(=O)C(F)(F)F)c(C)cc12 239%
CC1(C)CC(=O)c2cc(OCC(=O)NCC3CCCO3)ccc2O1 (stereo not drawn) 48.1%
Cc1ccc(-c2nn(-c3ccccc3)cc2/C=C/C(=O)Nc2cccc(S(N)(=O)=O)c2)cc1 263%
COc1nc(N=C(N)N)nc2c(C)cccc12 23.8%
O=C1NC(c2cccc(Cl)c2)Nc2ccccc21 (stereo not drawn) 20.5%
Cc1ccsc1-c1cc(C(=O)O)c2c(ccc3ccccc32)n1 19.8%
CN(C)C(=O)c1coc2nc3ccccc3nc12 104%
COc1cccc(OCc2cc(/C=N/NC(=O)c3nc(Cl)c(Cl)c(N)c3Cl)ccc2OC)c1 62.4%
COc1cc(/C=N\NC(=O)c2nonc2N)c(OC)cc1Br 75.4%
CC(=O)NN1C(=O)c2ccccc2NC1c1ccccc1 (stereo not drawn) 33.8%
CCN1CCCC1CNC(=O)c1cc2cc(OC)c(OC)cc2[nH]1 (stereo not drawn) 24.7%
CCc1ccc(-c2cc(C(=O)NCc3ccco3)c3ccccc3n2)s1 75.3%
CCOc1ccc(N2C(=O)CC(N(O)c3ccccc3)C2=O)cc1 (stereo not drawn) 166%

activation, inactive:
Cn1cccc1/C=N/NC(=O)CNc1cccc2ccccc12 2.27%
COc1ccc2nc(Nc3nc4cc5c(cc4s3)OCCO5)sc2c1 -12.6%
CCCN(CC(=O)NC(=O)NC1CCCCC1)CC(=O)Nc1cc(Cl)ccc1Cl 1.91%
CCOc1ccccc1C1C(C(=O)OC)=CN(C)C=C1C(=O)OC -23.5%
CCOc1c2ccc(C(=O)NCc3ccc4c(c3)OCO4)cc2nn1C 7.8%
COc1ccc2nc(-c3ccccn3)ccc2c1 3.28%
CC(C)(C)Nc1c(-c2cccs2)nc2ccccn12 -59.6%
N#CC1=C(N)Oc2c(sc3ccccc23)C1c1ccco1 (stereo not drawn) -25.1%
Cc1cc(N2CCOCC2)nc2ccc(NC(=S)N3CCN(Cc4ccccc4)CC3)cc12 9.27%
Nc1ccccc1-c1nc2ccncc2[nH]1 2.63%
CCN1CCN(C(=O)c2cc3cc4ccc(OC)cc4nc3s2)CC1 -15.9%
CCOC(=O)c1[nH]c2ccc(OC)cc2c1NC(=O)CCN1CCN(Cc2ccccc2)CC1 1.17%
CCCCCn1c(=O)c(C(=O)OCC)c(Cl)c2ccccc21 -0.17%
CN1c2ccccc2-c2nc3ccccc3n2C1c1ccco1 (stereo not drawn) 7.38%
CCNC(=S)Nc1ccc2c(c1)c(=O)n(C)n2Cc1ccc(Cl)cc1 -4.46%
CCN(CC(=O)Nc1c(F)cccc1F)C(=O)c1ccc(-c2ccc(C(C)=O)cc2)o1 -16.9%
O=C(/C=C/c1ccc2c(c1)OCCO2)c1ccc(O)cc1 3.2%
NC(N)=Nc1nc(-c2ccccc2)c2cc(Cl)ccc2n1 -1.67%
COc1ccc(CNC(=O)COC(=O)C2=Cc3ccccc3OC2)cc1 9.73%
COc1ccc2c(c1)CCc1cn3ncc(C#N)c3nc1-2 -106%
COCCN(CCOC)c1nc(N)c2c(N)nc3c(c2c1C#N)CC(=O)N3Cc1ccc(Cl)cc1 -29.9%
CCOC(=O)C1=C(O)/C(=C/c2ccc(OCC(=O)Nc3ccc(C)cc3)cc2)N=C1C 2.24%
COc1cccc(NC(=O)CN(C)C(=O)/C=C/c2cc(OC)ccc2OC)c1 -101%
CCN(CC)CCCNC(=O)c1cc2c(=O)[nH]c3ccc(C)cc3c2s1 1.54%
CCS(=O)(=O)Nc1cc(C(=O)OC)ccc1C(=O)OC 10%
Cc1ccc2nc3c(cc(C(=O)NCCc4ccccc4)c(=N)n3CC3CCCO3)c(=O)n2c1 (stereo not drawn) -15.4%
CCOC(OCC)c1ccc(/C=C\c2nccc(N)n2)cc1 -9.52%
COCC(=O)Nc1nnc(COc2ccccc2)s1 -0.07%
